The values that follow come from PubChem BioAssay (NCI).

A short description of test [1]: NCI Yeast Anticancer Drug Screen. Data for the rad50 strain (AID 155).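 Note: 0% = growth of vehicle-only cultures of the same strain.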 The settings on record: S. cerevisiae rad50 strain growth inhibition, active compounds read high. Put shortly: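 Relative growth inhibition (compound vs vehicle) was measured in yeast with a defined repair-gene alteration.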
A short description of test [2]: NCI Yeast Anticancer Drug Screen. Data for the mec2-1 strain (AID 157). Conditions: S. cerevisiae mec2-1 strain, active compounds read high. In outline:
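Growth inhibition is read against vehicle-treated controls after compound exposure of the mec2-1 yeast strain, which is defective in DNA damage repair or cell cycle control.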

The nature of test [3]: NCI Yeast Anticancer Drug Screen. Data for the sgs1 mgt1 strain (AID 161).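 Note: 0% = growth of cultures given vehicle only.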 The settings on record: S. cerevisiae sgs1 mgt1 strain, active compounds read high. In outline: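 Yeast cells carrying a defined DNA-repair defect were exposed to test compounds. Growth inhibition was measured relative to vehicle-treated controls.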
Test [4] is described as follows: NCI Yeast Anticancer Drug Screen. Data for the cln2 rad14 strain (AID 165).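 Note: 0% = growth equal to vehicle treated cultures.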 Conditions: S. cerevisiae cln2 rad14 strain, active compounds read high. Put shortly:
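Growth inhibition, relative to vehicle-treated controls, is the read-out. The test organism is a yeast strain with defined genetic alterations, cln2 rad14.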

Test [5] can be described thus: NCI Yeast Anticancer Drug Screen. Data for the bub3 strain (AID 167). The settings on record: S. cerevisiae bub3 mutant strain, active compounds read high. In outline: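 Screening used yeast with an engineered genetic alteration affecting cell cycle control. Compound-exposed cultures were compared with vehicle cultures, and reduced growth was taken as inhibition.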
A short description of test [6]: NCI Yeast Anticancer Drug Screen. Data for the mlh1 rad18 strain (AID 175). The settings on record: S. cerevisiae mlh1 rad18 strain growth inhibition, active compounds read high. Put shortly: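 Cells of a genetically altered yeast strain, deficient in DNA damage repair, were treated with compound. Their growth was then compared with that of vehicle-treated cultures to give inhibition.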

The mark [7] stands for this setting: at 5.0 µM (retest, dose inferred, filed as 0.5).
[8] abbreviates: at 50.0 µM (retest, dose inferred, filed as 5.0).

This is part of a sample that, as a whole, favours compounds with a hit. Of some 79,000 tested, about 15% had one in any assay. A number with no mark means an inactive call. Activity calls are given as the source filed them. Cut-off read from the data, not from the text of the source: active = growth inhibition above about 70%; inactive = the rest.

As for `COc1ccc2c(c1)C(=O)C(Br)CC2` (configuration not stated), the growth inhibition is 16% in test [1] (setting [7]); 98% (active) in test [1] (setting [8]); 25.4% in test [1] (at 50.0 µM); 12% in test [2] (setting [7]); 99% (active) in test [2] (setting [8]); 66.6% in test [2] (at 50.0 µM). For the same compound, the growth inhibition is 2% in test [3] (setting [7]); 55% in test [3] (setting [8]); 71.2% (active) in test [3] (at 50.0 µM); 26% in test [4] (setting [7]); 92% (active) in test [4] (setting [8]); 32% in test [4] (at 50.0 µM). Moreover, the growth inhibition in test [5] (setting [7]) is 32%; in test [5] (setting [8]) it was 99% (active); in test [5] (at 50.0 µM), 70%; in test [6] (setting [7]) it was 13%; in test [6] (setting [8]), 99% (active); in test [6] (at 50.0 µM), 65.8%.

`CC(SCc1ccccc1)C(=O)O` (configuration not stated): the growth inhibition is -10% in test [1] (setting [7]); 10% in test [1] (setting [8]); -9.25% in test [1] (at 50.0 µM); 3% in test [2] (setting [7]); 7% in test [2] (setting [8]); -29.8% in test [2] (at 50.0 µM). The growth inhibition in test [3] (setting [7]) was -6%; in test [3] (setting [8]) it was 3%; in test [3] (at 50.0 µM) it was -35.9%; in test [4] (setting [7]), 9%; in test [4] (setting [8]), -1%; in test [4] (at 50.0 µM), 73% (active). Besides, the growth inhibition in test [5] (setting [7]) was -21%; in test [5] (setting [8]), -2%; in test [5] (at 50.0 µM), -18.6%; in test [6] (setting [7]), -2%; in test [6] (setting [8]), 44%; in test [6] (at 50.0 µM), -44.5%.

Consider `COc1ccc(NC(=O)OC(C)C)c(OC)c1`, for which the growth inhibition in test [1] (setting [7]) was 2%; in test [1] (setting [8]), 10%; in test [1] (at 50.0 µM), -2.75%; in test [2] (setting [7]), -4%; in test [2] (setting [8]) it was 4%; in test [2] (at 50.0 µM), 6.45%. The growth inhibition in test [3] (setting [7]) was -3%; in test [3] (setting [8]) it was 7%; in test [3] (at 50.0 µM) it was -21.4%; in test [4] (setting [7]), 5%; in test [4] (setting [8]), 2%; in test [4] (at 50.0 µM), 45.4%. The growth inhibition in test [5] (setting [7]) is 15%; in test [5] (setting [8]) it was 42%; in test [5] (at 50.0 µM), 18.4%; in test [6] (setting [7]), 3%; in test [6] (setting [8]), 8%; in test [6] (at 50.0 µM), -10.8%.

As to `CC#CS(=O)(=O)c1ccccc1`, the growth inhibition in test [1] (setting [7]) was 1%; in test [1] (setting [8]), 40%; in test [1] (at 50.0 µM) it was 74.7% (active); in test [2] (setting [7]), -1%; in test [2] (setting [8]) it was 52%; in test [2] (at 50.0 µM), 85.5% (active). Also, the growth inhibition in test [3] (setting [7]) is 10%; in test [3] (setting [8]), 81% (active); in test [3] (at 50.0 µM) it was 80.7% (active); in test [4] (setting [7]) it was 3%; in test [4] (setting [8]), 23%; in test [4] (at 50.0 µM) it was 13.9%. For the same compound, the growth inhibition in test [5] (setting [7]) is 0%; in test [5] (setting [8]), 19%; in test [5] (at 50.0 µM), 6.35%; in test [6] (setting [7]) it was 36%; in test [6] (setting [8]), 87% (active); in test [6] (at 50.0 µM), 66.6%.

`COc1ccc(CN=C(N)N)c2ccccc12`: the growth inhibition in test [1] (setting [7]) is 5%; in test [1] (setting [8]) it was 7%; in test [1] (at 50.0 µM), -29.9%; in test [2] (setting [7]), 2%; in test [2] (setting [8]) it was 5%; in test [2] (at 50.0 µM), -24.4%. The growth inhibition in test [3] (setting [7]) was -6%; in test [3] (setting [8]), -1%; in test [3] (at 50.0 µM), -15.7%; in test [4] (setting [7]), 31%; in test [4] (setting [8]), 31%; in test [4] (at 50.0 µM), -3%. In addition, the growth inhibition in test [5] (setting [7]) was -22%; in test [5] (setting [8]) it was -23%; in test [5] (at 50.0 µM) it was -32.5%; in test [6] (setting [7]), 13%; in test [6] (setting [8]), 10%; in test [6] (at 50.0 µM), -5.45%.

For `Cc1cc(N(CCOS(C)(=O)=O)CCOS(C)(=O)=O)ccc1C=Nc1ccc(-c2csc(-c3ccc(Cl)cc3)n2)cc1`, the growth inhibition in test [1] (setting [7]) was 22%; in test [1] (setting [8]) it was 93% (active); in test [1] (at 50.0 µM), 93.9% (active); in test [2] (setting [7]), 17%; in test [2] (setting [8]) it was 96% (active); in test [2] (at 50.0 µM) it was 97% (active). The growth inhibition in test [3] (setting [7]) was 18%; in test [3] (setting [8]), 93% (active); in test [3] (at 50.0 µM), 96.4% (active); in test [4] (setting [7]) it was 4%; in test [4] (setting [8]), 93% (active); in test [4] (at 50.0 µM), 87.7% (active). The growth inhibition in test [5] (setting [7]) is -2%; in test [5] (setting [8]), 88% (active); in test [5] (at 50.0 µM) it was 90.3% (active); in test [6] (setting [7]), 57%; in test [6] (setting [8]) it was 95% (active); in test [6] (at 50.0 µM), 94.9% (active).

Take `COC(=O)c1ccc(/C=C/C2=CC(=O)C=CC2=O)cc1`: the growth inhibition in test [1] (setting [7]) was 30%; in test [1] (setting [8]), 44%; in test [1] (at 50.0 µM) it was 29.6%; in test [2] (setting [7]), 27%; in test [2] (setting [8]), 41%; in test [2] (at 50.0 µM), 36.5%. In addition, the growth inhibition in test [3] (setting [7]) was 27%; in test [3] (setting [8]) it was 57%; in test [3] (at 50.0 µM) it was 78.2% (active); in test [4] (setting [7]) it was 18%; in test [4] (setting [8]), 28%; in test [4] (at 50.0 µM) it was 58.9%. In addition, the growth inhibition in test [5] (setting [7]) was 37%; in test [5] (setting [8]), 57%; in test [5] (at 50.0 µM) it was 75.3% (active); in test [6] (setting [7]) it was 29%; in test [6] (setting [8]) it was 57%; in test [6] (at 50.0 µM), 84.1% (active).

As to `CCCCc1ccc2nc(C)cc(N/N=C/c3ccc4c(c3)OCO4)c2c1`, the growth inhibition in test [1] (setting [7]) is 9%; in test [1] (setting [8]), 20%; in test [1] (at 50.0 µM), 66.7%; in test [2] (setting [7]) it was 1%; in test [2] (setting [8]), 19%; in test [2] (at 50.0 µM), 22%. Further, the growth inhibition in test [3] (setting [7]) was 15%; in test [3] (setting [8]), 31%; in test [3] (at 50.0 µM), 73.5% (active); in test [4] (setting [7]) it was -3%; in test [4] (setting [8]), 2%; in test [4] (at 50.0 µM), 15.9%. The growth inhibition in test [5] (setting [7]) was -4%; in test [5] (setting [8]), 1%; in test [5] (at 50.0 µM), 6.6%; in test [6] (setting [7]) it was 9%; in test [6] (setting [8]), 35%; in test [6] (at 50.0 µM), 29.8%.

As to `CC(C)N=C1NS(=O)(=O)c2ccccc21`, the growth inhibition is -2% in test [1] (setting [7]); -1% in test [1] (setting [8]); 5.5% in test [1] (at 50.0 µM); -2% in test [2] (setting [7]); 0% in test [2] (setting [8]); -3.75% in test [2] (at 50.0 µM). Also, the growth inhibition was 0% in test [3] (setting [7]); -4% in test [3] (setting [8]); -0.4% in test [3] (at 50.0 µM); 0% in test [4] (setting [7]); -2% in test [4] (setting [8]); 17.8% in test [4] (at 50.0 µM). Besides, the growth inhibition in test [5] (setting [7]) is -3%; in test [5] (setting [8]), -2%; in test [5] (at 50.0 µM) it was 21.4%; in test [6] (setting [7]), -5%; in test [6] (setting [8]) it was 0%; in test [6] (at 50.0 µM), 2.6%.
